Among the data in ChEMBL document CHEMBL3988442, “University of Dundee, Small-Polar-MMV Screening Library” (2021) are Percent Effect values, retold here.

Experiment [1] deals with T1, Aspartate--tRNA(Asp/Asn) ligase (Mycobacterium tuberculosis (strain ATCC 25618 / H37Rv)) (UniProt P9WFW3).
T1 sequence (whole entry): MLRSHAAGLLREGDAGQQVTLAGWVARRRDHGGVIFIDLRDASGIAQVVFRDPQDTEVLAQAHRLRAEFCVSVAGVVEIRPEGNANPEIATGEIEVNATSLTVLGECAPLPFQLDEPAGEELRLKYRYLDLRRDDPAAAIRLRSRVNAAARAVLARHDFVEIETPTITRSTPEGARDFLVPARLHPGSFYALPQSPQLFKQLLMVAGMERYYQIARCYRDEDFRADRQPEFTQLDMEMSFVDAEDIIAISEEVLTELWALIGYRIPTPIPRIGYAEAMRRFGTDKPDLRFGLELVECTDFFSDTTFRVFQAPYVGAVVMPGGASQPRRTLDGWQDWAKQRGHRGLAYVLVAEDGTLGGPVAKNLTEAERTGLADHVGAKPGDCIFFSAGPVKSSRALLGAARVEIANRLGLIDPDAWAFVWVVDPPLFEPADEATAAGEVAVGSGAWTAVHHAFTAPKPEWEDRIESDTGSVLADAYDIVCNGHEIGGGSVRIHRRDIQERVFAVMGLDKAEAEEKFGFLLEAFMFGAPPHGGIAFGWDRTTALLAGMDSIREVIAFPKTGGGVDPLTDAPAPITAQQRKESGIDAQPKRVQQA
Kind of experiment: Assay for Asp RNA synthetase-1 from Mycobacterium tuberculosis. The format is functional. The following applies: 30 µM. Also on record: scale not given: direction of the effect not stated beside the values.

In experiment [2] the target is Shiga toxin 2 (Escherichia coli O157:H7) (UniProt P09385+P09386). Nature of the experiment: E. coli 0.157:H7 Shiga Toxin SOP - stx2 screening assay. The class given is functional. Also on record: scale not given: direction of the effect not stated beside the values. As to conditions: 30 µM.

Regarding `Cc1ccc(-c2cc(C(=O)NC(C)C(=O)N3CCCCC3)on2)cc1` (stereo unspecified), the Percent Effect in experiment [1] is 2.34%; in experiment [2], -5.52%.
Take `NC(=O)C1CCCN(C(=O)c2cnc3c(cnn3C3CCCC3)c2)C1` (stereo unspecified): the Percent Effect in experiment [1] was -6.91%; in experiment [2] it was -20.7%.
For `CC(=O)N(Cc1noc(C)n1)C1CCN(CCOc2ccccc2)C1` (stereo unspecified) the same measures were 2.87% and -29.9%.
For `Cc1ccoc1C(=O)N1CC[C@H]2OCC[C@@]2(COCc2ccncc2)C1` the same measures were 3.13% and -14.8%.
For `CC(C)(C)C(=O)N1C[C@H](c2ccsc2)[C@H]2CN(Cc3cccs3)CC[C@H]21` the same measures were -0.28% and -20.2%.
`Cc1nn(C)c(N(C)C)c1CNCc1ccc(OCC(N)=O)cc1`: the results for the Percent Effect in experiment [1] and in experiment [2] were -6.72% and -11.7%, respectively.
For `CNS(=O)(=O)c1cccc(CNc2ccc(C(F)(F)F)nn2)c1` the same measures were -3.88% and 14.2%.
For `CS(=O)(=O)NC[C@]12COC[C@H]1CN(CC1CCCC1)C2`, the values for the Percent Effect in experiment [1] and in experiment [2] were 0.107% and 6.37%, respectively.
For `O=C(Cc1ccc2c(c1)CCC2)NCCNc1ncccn1` the same measures were -1.71% and 7.96%.
For `O=C(CSc1ccncc1)N1C[C@H]2CC[C@@H]1CN(Cc1cccnc1)C2` the same measures were 2.67% and -11.3%.
With `O=C(NCCOc1ccc2c(c1)OCO2)C1CC(=O)N(CC2CC2)C1` (stereo unspecified), the Percent Effect in experiment [1] came to 4.55%; in experiment [2], 24.2%.
The like results for `CCS(=O)(=O)N1CCC(c2nnc(Cn3cccn3)n2C2CC2)CC1` were, in that order, -3.09% and -6.14%.
The like results for `CN(C)C(=O)c1ccc2c(c1)N(C)C(CC(=O)NCCC(C)(C)C)CO2` (stereo unspecified) were, in that order, 0.279% and 5.86%.
As to `CCN1CCCn2c(nc(CNC(=O)c3ccsc3)cc2=O)C1`, the Percent Effect in experiment [1] turned out to be 7.56%; in experiment [2], 11.3%.
The like results for `CCOc1ccc(N2CCCN=C2NC(=O)c2ccccc2C)cc1` were, in that order, 4.31% and -57.5%.
The like results for `CCc1nc(C2CCCN2Cc2nc(C3CC3)no2)no1` (stereo unspecified) were, in that order, -4.58% and -6.89%.
The like results for `CNC(=O)[C@@]12CCC3(CCN(S(C)(=O)=O)CC3)[C@@H]1CN(S(C)(=O)=O)C2` were, in that order, 0.0987% and -5.23%.
Regarding `Cc1oc(C)c(C(=O)N2CCCN(Cc3cscn3)CC2)c1C`, the Percent Effect in experiment [1] is -1.41%; in experiment [2], 26.2%.
